Compounds without any hit were thinned out: in the full panel of roughly 83,000, 20% have a hit.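 Assay: single dose, 48 h. Readout: percent growth (0 = no net growth; negative = cell death). Active: <10.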 Active and inactive are the calls of the source.

The subject of the assay is NCI-H23 lung. Kind of assay: NCI-60 one-dose screen, 48 h (100 = growth as untreated, 0 = no growth, -100 = all killed). The conditions noted are these: 10 µM unless noted. How it is done:
Growth inhibition of the NCI-H23 human Non-Small Cell Lung tumor cell line is measured as a screen for anti-cancer activity. Cells are grown in 96 well plates and exposed to the test compound for 48 hours. Compounds are tested at a single concentration, which is 10^-5 M for most compounds. The reported endpoint is percent growth (GI% or GIPRCNT), where numbers from 0 - 100% represent growth inhibition, and numbers from -100% - 0 represent cell death. For example, a value of 40 represents 60% growth inhibition. A value of 0 means no net growth occurred over the course of the experiment. A value of -40 indicates 40% of cells at the beginning of the experiment died by the end of the experiment. A value of -100 means all cells are dead at the end of the experiment.
NCI-60 Human Tumor Cell Lines Screen was performed using the standard one-dose NCI protocol, which is described in more detail at https://dtp.cancer.gov/discovery_development/nci-60/default.htm.
Compounds with GIPRCNT values below 10 were considered active. Activity score was based on GIPRCNT using the following formula: […]
Score is 0 for GIPRCNT values of 100 or above, 50 for GIPRCNT values of 0, and 100 for GIPRCNT values of -100.
In the case of `O=C(/C(=C\c1ccc([N+](=O)[O-])cc1)S(=O)Cc1ccc(Cl)cc1)c1ccc(Cl)cc1` (stereo not given), the growth is 84.5% (inactive).
In the case of `COc1ccc(C(=O)c2cc(C)c(OC)c(C)c2)c(OC)c1OC(=O)C(Cl)Cl`, the growth was 29.2% (inactive).
Then `N#CC(C(=O)/C(=N/NC(=O)c1ccccc1O)C(C#N)c1ccccc1)c1ccccc1` (stereo not given), with 55.5% (inactive); and `O=C(Cc1ccc(/C=C/C(=O)c2ncc[nH]2)cc1)Nc1ccc(Cl)cc1`, with 28.6% (inactive).
For `COc1cc(/C=C/c2cc(O)c(C(C)=O)c(O)c2)cc2c1O[C@]1(C)CC[C@@H](O)C(C)(C)[C@H]1C2`, the growth was 73.6% (inactive).
Turning to `COc1cc2nc(-c3ccc(Cl)cc3)cc(OCCCN3CCOCC3)c2cc1OC`, the growth is 73.3% (inactive).
On to `CCCCCC(=O)Oc1ccc(/C(=C(\C)c2ccccc2)c2ccc(OCCN3CCCCC3)cc2)cc1`, for which the growth is 74.9% (inactive).
For `Cn1ccnc1C(=O)/C=C/c1ccc(CC(=O)NC2CCCCC2)cc1` the value was 61.9% (inactive); for `N#Cc1cc(-c2nc3ccccc3s2)c(=O)n(NS(=O)(=O)c2ccccc2)c1N`, 102% (inactive); for `Nc1c(C(=O)Nc2ccnc3ccccc23)sc2nc3c(cc12)CN(Cc1ccccc1)CC3`, 70.3% (inactive).
Then `CC1(C)CC[C@]2(C(=O)O)CC[C@]3(C)C(=CC[C@@H]4[C@@]5(C)Cc6c([nH]c7ccccc67)C(C)(C)[C@@H]5CC[C@]43C)[C@@H]2C1`, with 32.8% (inactive); and `CN1CCN(C(=O)[C@]23CCC(C)(C)C[C@H]2C2=CC[C@@H]4[C@@]5(C)C/C(=C/c6cccnc6)C(=O)C(C)(C)[C@@H]5CC[C@@]4(C)[C@]2(C)CC3)CC1`, with 72.8% (inactive); and `Cc1cnc(C(=O)Nc2nc3ccc(S(=O)(=O)Nc4ccc(C(C)(C)C)cc4)cc3[nH]2)cn1`, with 37.4% (inactive).
For `O=S(=O)(NCCCNc1nccc(-c2c(-c3cccc(F)c3)nc3sccn23)n1)c1cccc(F)c1`, the growth was 38.8% (inactive).
Then `COc1ccc(C(=O)Nc2cccc(C3CCc4c(cc(OC)c(OC)c4OC)O3)c2)cc1` (stereo not given), with 58.9% (inactive); and `CN[C@@H](C)C(=O)N[C@H]1CCS[C@H]2CC(C)(C)[C@@H](C(=O)N[C@H]3c4ccccc4C[C@H]3OCC#CC#CCO[C@@H]3Cc4ccccc4[C@@H]3NC(=O)[C@H]3N4C(=O)[C@@H](NC(=O)[C@H](C)NC)CCS[C@H]4CC3(C)C)N2C1=O`, with 57.6% (inactive).
On to `O=C(/C(=C/c1ccc([N+](=O)[O-])cc1)SCc1ccc(F)cc1)c1ccc(F)cc1`, for which the growth is 74.8% (inactive).
With `Cc1cc2c(c(C)c1Cl)C(=O)/C(=C/c1ccc(O)c(O)c1)O2`, the growth is 94.6% (inactive).
`Cc1nc(N)nc(N[C@@H](C)c2nc3cccc(NCc4ccc(C(=O)NO)cc4)c3c(=O)n2-c2ccccc2)n1`: the growth is 63.9% (inactive).
Then `CC(C)N1C(=O)S/C(=C2/SC(=O)N(C(C)C)C2=O)C1=O`, with 93.8% (inactive); and `NS(=O)(=O)c1ccc(CCN2C(=O)C3C(C2=O)C2(Cl)C(Cl)=C(Cl)C3(Cl)C2(Cl)Cl)cc1` (stereo not given), with 92.9% (inactive).
For `CNC(=O)c1cccc(Cn2nc(C)c(NC(=O)c3ccc(COc4ccc(C(F)(F)F)cc4C)cc3)c2C)c1` the value was 47.3% (inactive); for `N#CC1C(C#N)C(C(=O)c2ccc(Br)cc2)N2c3ccccc3C=CC12` (stereo not given), 79.2% (inactive).
Consider `COc1ccc(C(=O)/C=C/c2cc3ccccc3n3nnnc23)cc1`, for which the growth is 103% (inactive).
Regarding `COc1ccc(Cc2cnc(NC(=O)c3ccc4c(c3)OCCO4)s2)cc1`, the growth was 18.8% (inactive).
Then `CCNc1nc2cc(Nc3ccnc4cc(Cl)ccc34)ccc2o1`, with 66.9% (inactive); and `COC(=O)c1ccc2c(c1)[n+](=O)c(C(C)=O)c(C(F)(F)F)n2[O-]`, with -62.2% (active); and `O=S(=O)(NCCNc1nccc(-c2c(-c3cccc(F)c3)nc3sccn23)n1)c1ccccc1`, with 56.1% (inactive).
As to `C=C1C(=O)O[C@H]2[C@H]1CC/C(CNC(=O)c1cccc3ccccc13)=C\CC[C@@]1(C)O[C@@H]21`, the growth is 70.1% (inactive).
With `COc1ccc(C(=O)CSc2nc(-c3cc(OC)ccc3OC)cc(-c3ccc(Cl)cc3)c2C#N)cc1`, the growth is 44.1% (inactive).
Take `CCOC(=O)[C@@H]1CCCN(S(=O)(=O)c2ccc(S(=O)(=O)N(CC)CC)c(F)c2)C1`: the growth is 45.3% (inactive).
For `CC1=C(C(=O)/C=C/c2ccc(N(C)C)cc2)C(c2ccccc2)NC(=S)N1` (stereo not given) the value was 93.3% (inactive); for `Cn1cc(-c2nc(-c3c[nH]c4c(Cl)nccc34)cs2)c2cc(Br)ccc21`, 99.8% (inactive); for `C=C1C(=O)O[C@H]2[C@H]1CC/C(COC(=O)NCC(C)c1ccc(CC(C)C)cc1)=C\CC[C@@]1(C)O[C@@H]21` (stereo not given in full), 30.7% (inactive).
`CC1=CCC(OC(=O)C(C)(O)CCC(O)(C(=O)OC2(C)C=CC(O)(C(C)C)CC2)C(C)C)(C(C)C)CC1` (stereo not given): the growth is 108% (inactive).
Then `C=C(C)[C@@H]1CC[C@]2(C(=O)N3CCN(C)CC3)CC[C@]3(C)[C@H](CC[C@@H]4[C@@]5(C)CC[C@H](OCCC#N)C(C)(C)[C@@H]5CC[C@]43C)[C@@H]12`, with 100% (inactive).
Then `S=c1cc(S)c2cc(Br)ccc2[nH]1`, with 81.5% (inactive); and `N#Cc1c(NCc2ccccc2I)sc2c1CCCCC2`, with 87.5% (inactive).
On to `O=S(=O)(NCCNc1nccc(-c2c(-c3cccc(F)c3)nc3sccn23)n1)c1ccc(Br)cc1`, for which the growth was 72.6% (inactive).
Then `CC(=O)Nc1ccc(-c2ccc3c(c2)NC(=O)/C3=C\c2ccc[nH]2)cc1`, with 52.5% (inactive).
